PubChem BioAssay AID1159580 (chemical genetic matrix, 2015)
Values joined by “and” are separate entries in the source; they are usually repeats but may differ in a detail not shown here. Equal entries are not always repeated. The whole screen tested about 5,500 compounds, of which about 2,000 (36%) were called active. About 18% were inconclusive and are not listed. No stated cut-off is given here; in the data, active means normalized growth mostly below about 0.91 (no sharp cut-off); inconclusive means no clear call, values can overlap the other calls; inactive means mostly above about 0.92. Some of the results follow.

Assay: chemical genetic growth profiling, strain panel (AID 1159580);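 further: tested at 20 µM; growth read once vehicle control cultures reached saturation at 30 °C; 1 = growth at the plate median or of vehicle wells; lower values mean less growth of the strain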
Conditions: growth OD

Measured: normalized growth

COCCOC(=O)C1=C(C)NC(C)=C(C(=O)OC(C)C)C1c1cccc([N+](=O)[O-])c1 (stereo unspecified)
inactive: S. cerevisiae deletion strains, locus YJR075W, strain HOC1, hits give low values 1.01 | S. cerevisiae deletion strains, locus YKL009W, strain mrt4, hits give low values 0.967 | S. cerevisiae deletion strains, locus YKL068W, hits give low values 1 | S. cerevisiae deletion strains, locus YKL085W, strain MDH1 (second series), hits give low values 0.986 | S. cerevisiae deletion strains, locus YKL085W, strain MDH1, hits give low values 0.986 | S. cerevisiae deletion strains, locus YKL160W, strain elf1, hits give low values 1.02 | S. cerevisiae deletion strains, locus YKL190W, strain CNB1, hits give low values 0.997 | S. cerevisiae deletion strains, locus YKR001C, strain vps1, hits give low values 1.01 | S. cerevisiae deletion strains, locus YKR026C, strain gcn3, hits give low values 1.01 | S. cerevisiae deletion strains, locus YKR091W, strain srl3, hits give low values 0.995 | S. cerevisiae deletion strains, locus YLL001W, strain dnm1, hits give low values 1.01 | S. cerevisiae deletion strains, locus YLL026W, hits give low values 1 | S. cerevisiae deletion strains, locus YLL041C, strain sdh2, hits give low values 1.01 | S. cerevisiae deletion strains, locus YLR027C, strain aat2, hits give low values 1 | S. cerevisiae deletion strains, locus YLR039C, strain RIC1, hits give low values 1.02 | S. cerevisiae deletion strains, locus YLR058C, strain SHM2, hits give low values 1 | S. cerevisiae deletion strains, locus YLR102C, strain apc9, hits give low values 1.02 | S. cerevisiae deletion strains, locus YLR113W, strain HOG1, hits give low values 0.954 | S. cerevisiae deletion strains, locus YLR221C, strain rsa3, hits give low values 1 | S. cerevisiae deletion strains, locus YLR258W, strain gsy2, hits give low values 1.01 | S. cerevisiae deletion strains, locus YLR262C, strain YPT6 (second series), hits give low values 0.988 | S. cerevisiae deletion strains, locus YLR262C, strain YPT6, hits give low values 1.05 | S. cerevisiae deletion strains, locus YLR268W, strain sec22, hits give low values 0.993 | S. cerevisiae deletion strains, locus YLR320W, strain mms22, hits give low values 0.984 | S. cerevisiae deletion strains, locus YLR330W, strain CHS5, hits give low values 1.01 | S. cerevisiae deletion strains, locus YLR342W, strain FKS1 (second series), hits give low values 1.01 | S. cerevisiae deletion strains, locus YLR342W, strain FKS1, hits give low values 1.02 | S. cerevisiae deletion strains, locus YLR357W, strain rsc2, hits give low values 1.02 | S. cerevisiae deletion strains, locus YLR370C, strain arc18, hits give low values 1 | S. cerevisiae deletion strains, locus YLR371W, strain rom2, hits give low values 1.01 | S. cerevisiae deletion strains, locus YLR384C, strain iki3, hits give low values 1.02 | S. cerevisiae deletion strains, locus YLR418C, strain cdc73, hits give low values 0.974 | S. cerevisiae deletion strains, locus YML016C, strain PPZ1, hits give low values 1 | S. cerevisiae deletion strains, locus YML032C, strain rad52, hits give low values 1.01 | S. cerevisiae deletion strains, locus YML120C, strain ndi1, hits give low values 1.03 | S. cerevisiae deletion strains, locus YML124C, strain tub3, hits give low values 1.01 | S. cerevisiae deletion strains, locus YMR058W, strain fet3, hits give low values 1.02 | S. cerevisiae deletion strains, locus YMR078C, strain ctf18, hits give low values 1.02 | S. cerevisiae deletion strains, locus YMR125W, strain sto1, hits give low values 1.06 | S. cerevisiae deletion strains, locus YMR129W, hits give low values 1.01 | S. cerevisiae deletion strains, locus YMR205C, strain PFK2, hits give low values 0.979 | S. cerevisiae deletion strains, locus YMR223W, strain ubp8, hits give low values 1.01 | S. cerevisiae deletion strains, locus YMR231W, strain pep5, hits give low values 1.01 | S. cerevisiae deletion strains, locus YMR263W, strain SAP30, hits give low values 1 and 1.01 | S. cerevisiae deletion strains, locus YMR307W, strain GAS1, hits give low values 1.02 and 1.01 | S. cerevisiae deletion strains, locus YNL067W, strain RPL9B, hits give low values 0.997 | S. cerevisiae deletion strains, locus YNL071W, strain lat1, hits give low values 0.998 | S. cerevisiae deletion strains, locus YNL128W, strain TEP1, hits give low values 1.01 | S. cerevisiae deletion strains, locus YNL153C, strain GIM3, hits give low values 1 | S. cerevisiae deletion strains, locus YNL175C, strain NOP13, hits give low values 0.962 | S. cerevisiae deletion strains, locus YNL183C, strain NPR1, hits give low values 0.93 | S. cerevisiae deletion strains, locus YNL197C, strain WHI3, hits give low values 0.99 | S. cerevisiae deletion strains, locus YNL209W, strain ssb2, hits give low values 1 | S. cerevisiae deletion strains, locus YNL224C, strain SQS1, hits give low values 1.01 | S. cerevisiae deletion strains, locus YNL233W, strain BNI4, hits give low values 1 | S. cerevisiae deletion strains, locus YNL248C, strain rpa49, hits give low values 1.03 | S. cerevisiae deletion strains, locus YNL250W, strain rad50, hits give low values 1.02 | S. cerevisiae deletion strains, locus YNL271C, strain bni1, hits give low values 1.01 | S. cerevisiae deletion strains, locus YNL298W, strain CLA4, hits give low values 1 | S. cerevisiae deletion strains, locus YNL307C, strain MCK1, hits give low values 1.01 | S. cerevisiae deletion strains, locus YNL322C, strain KRE1 (second series), hits give low values 1 | S. cerevisiae deletion strains, locus YNL322C, strain KRE1, hits give low values 1.01 | S. cerevisiae deletion strains, locus YNR049C, strain mso1, hits give low values 0.993 | S. cerevisiae deletion strains, locus YNR052C, strain pop2, hits give low values 1.01 | S. cerevisiae deletion strains, locus YOL006C, strain TOP1, hits give low values 1.01 | S. cerevisiae deletion strains, locus YOL012C, strain htz1 1.04 | S. cerevisiae deletion strains, locus YOL147C, strain pex11, hits give low values 1.01 | S. cerevisiae deletion strains, locus YOR001W, strain rrp6, hits give low values 1 | S. cerevisiae deletion strains, locus YOR061W, strain CKA2, hits give low values 0.999 | S. cerevisiae deletion strains, locus YOR069W, strain VPS5, hits give low values 1.01 | S. cerevisiae deletion strains, locus YOR070C, strain gyp1, hits give low values 1.02 | S. cerevisiae deletion strains, locus YOR080W, strain dia2, hits give low values 1.01 | S. cerevisiae deletion strains, locus YOR083W, strain WHI5 (second series), hits give low values 0.986 | S. cerevisiae deletion strains, locus YOR083W, strain WHI5, hits give low values 0.974 | S. cerevisiae deletion strains, locus YOR106W, strain vam3, hits give low values 1 | S. cerevisiae deletion strains, locus YOR136W, strain idh2, hits give low values 1.01 | S. cerevisiae deletion strains, locus YOR144C, strain elg1, hits give low values 1.01 | S. cerevisiae deletion strains, locus YOR184W, strain ser1, hits give low values 1.01 | S. cerevisiae deletion strains, locus YOR231W, strain MKK1, hits give low values 0.935 | S. cerevisiae deletion strains, locus YOR265W, strain rbl2, hits give low values 0.999 | S. cerevisiae deletion strains, locus YOR270C, strain vph1, hits give low values 0.92 | S. cerevisiae deletion strains, locus YOR290C, strain snf2, hits give low values 1.03 | S. cerevisiae deletion strains, locus YOR316C, strain cot1, hits give low values 1.01 | S. cerevisiae deletion strains, locus YPL051W, strain arl3, hits give low values 1.01 | S. cerevisiae deletion strains, locus YPL055C, strain LGE1, hits give low values 1 and 1.02 | S. cerevisiae deletion strains, locus YPL078C, strain atp4, hits give low values 1.03 | S. cerevisiae deletion strains, locus YPL106C, strain sse1, hits give low values 1.08 | S. cerevisiae deletion strains, locus YPL240C, strain hsp82, hits give low values 1.02 | S. cerevisiae deletion strains, locus YPL241C, strain CIN2, hits give low values 0.985 | S. cerevisiae deletion strains, locus YPL256C, strain CLN2, hits give low values 0.955 | S. cerevisiae deletion strains, locus YPR119W, strain clb2, hits give low values 1.01 | S. cerevisiae deletion strains, locus YPR141C, strain kar3, hits give low values 1.02 | S. cerevisiae deletion strains, locus YPR163C, strain tif3, hits give low values 1.01 | S. cerevisiae deletion strains, locus YPR167C, strain met16, hits give low values 1.01 | S. cerevisiae deletion strains, strain wtn01, hits give low values 1 | S. cerevisiae strains, strain wild type, hits give low values 1
